Results on 47 molecules are retold here after PubChem BioAssay AID1441 (NMMLSC, 2008).

About 830 (0.38%) of roughly 220,000 compounds were called active. This excerpt belongs to a sample that is enriched for actives. A number with no mark means an inactive call. The rule behind the calls is not given here.

The target of the test is Regulator of G-protein signaling 16 (Homo sapiens) + Guanine nucleotide-binding protein G(o) subunit alpha (Homo sapiens) (UniProt O15492+P09471). Put plainly: RGS16-Galphao interaction inhibitors and enhancers – biochemical, human proteins, multiplexed bead flow cytometry, primary screen (AID 1441).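 Note: Galphao activated by GDP with aluminum fluoride before binding.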 The note with it: bead-based flow cytometry RGS16-Galphao binding, fluorescence; at 10 µM; actives lie on both sides. On the technique in general: Flow cytometry measures light scatter and fluorescence of single cells or particles in a stream.
Regulator of G-protein signaling 16 (Homo sapiens) + Guanine nucleotide-binding protein G(o) subunit alpha (Homo sapiens), sequence (O15492 whole entry, looked up): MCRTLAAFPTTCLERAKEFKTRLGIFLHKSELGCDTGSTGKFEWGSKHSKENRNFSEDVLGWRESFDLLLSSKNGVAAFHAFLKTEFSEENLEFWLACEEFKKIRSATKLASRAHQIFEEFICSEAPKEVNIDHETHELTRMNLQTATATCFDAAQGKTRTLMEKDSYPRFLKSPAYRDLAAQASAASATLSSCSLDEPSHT
Regulator of G-protein signaling 16 (Homo sapiens) + Guanine nucleotide-binding protein G(o) subunit alpha (Homo sapiens), sequence (P09471 whole entry, looked up): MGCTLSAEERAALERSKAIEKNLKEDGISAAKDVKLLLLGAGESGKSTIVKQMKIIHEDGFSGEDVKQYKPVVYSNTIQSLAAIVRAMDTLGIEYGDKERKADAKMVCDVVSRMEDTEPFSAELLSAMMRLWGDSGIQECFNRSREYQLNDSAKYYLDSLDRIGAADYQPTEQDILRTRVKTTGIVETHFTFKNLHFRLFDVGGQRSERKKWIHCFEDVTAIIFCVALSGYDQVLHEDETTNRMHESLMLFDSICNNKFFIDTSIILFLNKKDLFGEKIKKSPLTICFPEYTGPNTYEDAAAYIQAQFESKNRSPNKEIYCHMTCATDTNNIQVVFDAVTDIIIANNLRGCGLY
With `O=C(CN1CCCCCC1)N1c2ccccc2Sc2ccc(C(F)(F)F)cc21`, the binding response (% of control) is 81.4%. Next, `CSCC[C@H](NC(=O)CCCn1nnc2ccccc2c1=O)C(=O)O`: 104%. Then `COc1ccc(NC(=O)Cn2c(=O)n(Cc3ccco3)c(=O)c3ccccc32)cc1`, with 101%; and `Cc1cccc(C)c1NC(=O)CNC(=O)Cc1ccc(Br)cc1`, with 98.2%; and `COc1ccc(CC(=O)Nc2ccc(C(=O)NC(C)(C)C)cc2)cc1`, with 99.7%. For the molecule `Cc1ccc(C(=O)N/C(=C/c2cccnc2)C(=O)O)cc1`, the binding response (% of control) was 100%. Turning to `C/C(=N\OCC(=O)Nc1ccc(Br)cc1)c1cccs1`, the binding response (% of control) is 99.8%.

Turning to `COc1cc(OC)cc(C(=O)NCCSCc2ccco2)c1`, the binding response (% of control) is 97.1%.

In the case of `O=C(CN1CCN(c2ccc(Cl)cc2)CC1)N1CCCC1`, the binding response (% of control) is 101%.

As for `Cc1c(C(=O)Nc2ccccc2Cl)oc2ccc(S(=O)(=O)N3CCC4(CC3)OCCO4)cc12`, the binding response (% of control) is 107%. Then `Cc1nn(-c2ccccc2)c(=O)c2noc(C)c12`, with 102%; and `Nc1ccc(C(=O)OCC(=O)NC2CCCc3ccccc32)cc1[N+](=O)[O-]` (configuration not stated), with 98.8%.

As to `O=S(=O)(c1ccccc1)N1CN(Cc2ccc(F)cc2)c2nc3ccccc3nc21`, the binding response (% of control) was 100%. Then `O=C(Nc1ccc2cn[nH]c2c1)c1ccc(S(=O)(=O)N2CCOCC2)cc1`, with 92.3%; and `O=C(CSc1nnc(-c2cccs2)n1Cc1ccccc1)N1CCc2ccccc2C1`, with 101%; and `FC(F)Oc1ccccc1C1CC(c2ccc(Br)s2)Nc2ncnn21` (configuration not stated), with 215% [activator] (active). Then `Cc1ccc(-n2c(Cc3cccs3)nnc2SCC(=O)OC(C)C)cc1`, with 103%.

As to `CC(NC(=O)C1CCC(CNc2c(N3CCOCC3)c(=O)c2=O)CC1)c1ccccc1` (configuration not stated), the binding response (% of control) is 99.6%. Next, `O=C(COc1ccccc1)N1CCc2ccccc2C1`: 102%. With `O=C(NNC(=S)NC1CCCCC1)c1ccccc1Cl`, the binding response (% of control) is 99.1%.

With `O=C(CN1CCCCC1)N1c2ccccc2Sc2ccc(C(F)(F)F)cc21`, the binding response (% of control) was -6.83% (active).

Regarding `N/C(=N\OC(=O)CCc1ccccc1)c1cccnc1`, the binding response (% of control) is 105%.

As for `CN1CCN(C(=O)C2C3C=CC(C3)C2C(=O)O)CC1` (configuration not stated), the binding response (% of control) was 102%. As for `Cc1cccc(CN2CCN(Cc3cnn(-c4ccccc4F)c3)CC2CCO)n1` (configuration not stated), the binding response (% of control) was 101%. Next, `O=C(Cn1cnc2cc([N+](=O)[O-])ccc2c1=O)NC(=O)NCc1ccccc1`: 112%; `CCCNC(=O)c1c(Cl)cnn1-c1ccc(C)cc1`: 99.5%; `Cc1ccc(S(=O)(=O)CC(=O)Nc2c(C)n(C)n(-c3ccccc3)c2=O)cc1`: 98%. Next, `CC(C)(C)NC(=O)c1cccc(NC(=O)Cc2ccc(Br)cc2)c1`: -3.28% (active); `Cn1c(CCCOc2ccc(Cl)cc2Cl)n[nH]c1=S`: 101%. On to `O=C1CCC(=O)N(O)CCCCCNC(=O)CCC(=O)N(O)CCCCCNC(=O)CCC(=O)N(O)CCCCCN1`, for which the binding response (% of control) was 40.8%. As for `NC(=O)Cc1ccc2sc(-c3ccccc3)nc2c1`, the binding response (% of control) was 23.6% (active). Then `CC(C)n1c(=O)[nH]c2cc(C(=O)Nc3ccccc3)ccc21`, with 107%; and `CC(=O)NCCn1c(SCC(=O)Nc2ccc(C)cc2)nc2ccccc2c1=O`, with 197%.

Consider `COc1ccc(C2CC(c3ccccc3)Nc3ncnn32)cc1` (configuration not stated), for which the binding response (% of control) was 103%.

In the case of `O=C(Cc1cccs1)Nc1cccc(-c2nc3ccccc3[nH]2)c1`, the binding response (% of control) was 97.3%. For `NC(=O)Cc1ccc2c(c1)[nH]c1ccccc12`, the binding response (% of control) was 103%. On to `CCN(CC)S(=O)(=O)c1cccc(-c2n[nH]c(=S)n2/N=C/c2ccc(C(=O)OC)cc2)c1`, for which the binding response (% of control) is 334% [activator] (active). As for `O=c1[nH]c2ccccc2s1`, the binding response (% of control) was 23% (active). In the case of `O=C(O)c1ccccc1C(=O)Nc1ccccc1[N+](=O)[O-]`, the binding response (% of control) was 96.6%.

Take `COP1(=O)C[C@@H](O)[C@@H](O)[C@@H](COCc2ccccc2)O1` (some centres not stated): the binding response (% of control) was 103%.

On to `Cc1ccc(N(CC(O)CN2CCCC2)S(=O)(=O)c2ccccc2)cc1` (configuration not stated), for which the binding response (% of control) is 100%. Then `Cc1cs/c(=N\N=C\c2ccc(O)cc2)n1Cc1ccco1`, with 104%. Next, `O=C(O)C#Cc1cccc2ccccc12`: 103%; `CCOC(=O)c1c(CC(C)C)csc1/N=C/C1=C(O)CCCC1=O`: 103%. Then `C/C(=N\NS(=O)(=O)c1ccc(Br)cc1)c1cccs1`, with -881% (active).

As for `Clc1ccc2nc(CSc3ccccc3)cn2c1`, the binding response (% of control) is 169%. Take `COc1cccc(OC)c1OCCN1CCN(C(=O)c2ccco2)CC1`: the binding response (% of control) is 101%.
